Source: PubChem BioAssay (Tox21)
“And” between values parts separate entries of the source, which are not always exact repeats. Equal values may be shown once. A structure can be active in one record and inactive in another. The source made the active and inactive calls. Unless noted, calls follow the shape of the dose curve; as a rule, active = well fitted curve in the direction sought with a large enough effect in the repeat runs; inconclusive = weak or mixed curves; inactive = no such curve, though single readings can be large; an effect the other way counts as inactive or inconclusive.

Legend:
[1] = qHTS assay to identify small molecule antagonists of the thyroid receptor (TR) signaling pathway - cell viability counter screen (AID 743064); also: nearly all actives have a fitted effect of over 50% in size; also: potency is read from the fitted curve at half-maximal effect
Outline: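 GH3.TRE-Luc rat pituitary cells carrying a TRE-luciferase reporter were treated with compound plus 1 nM T3 (final) for 23.5 h at 37 °C. Viability was then read in the same wells by CellTiter-Fluor fluorescence after a further 30 min.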

[2] = qHTS assay to identify small molecule antagonists of the thyroid receptor (TR) signaling pathway (AID 743065); also: nearly all actives have a fitted effect of over 55% in size; also: potency is read from the fitted curve at half-maximal effect
Outline: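 Antagonism measured as loss of luciferase signal in GH3 cells stably carrying a TRE-luciferase reporter, co-treated with compound and T3 (1 nM final) for 23.5 h at 37 C. Viability was read in the same well by CellTiter-Fluor.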

[3] = tested on: thyroid hormone receptor (rat, GH3 cells); assay: qHTS assay to identify small molecule agonists of the thyroid receptor (TR) signaling pathway (AID 743066; calls by dose curve)
[4] = qHTS assay to identify small molecule antagonists of the estrogen receptor alpha (ER-alpha) signaling pathway - cell viability counter screen (AID 743074; calls by dose curve;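 also: HEK293 cells carrying ER-alpha-UAS-bla reporter stimulated with 17beta-estradiol; nearly all actives have a fitted effect of over 45% in size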; also: potency is read from the fitted curve at half-maximal effect)
[5] = biological target: Aromatase (Homo sapiens) (UniProt P11511); assay: qHTS assay to identify aromatase inhibitors (AID 743083); also: nearly all actives have a fitted effect of over 55% in size; also: potency is read from the fitted curve at half-maximal effect
[6] = qHTS assay to identify aromatase inhibitors - cell viability counter screen (AID 743084);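 also: cells stimulated with testosterone during compound exposure; nearly all actives have a fitted effect of over 55% in size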; also: potency is read from the fitted curve at half-maximal effect
[7] = biological target: Aryl hydrocarbon receptor (Homo sapiens) (UniProt P35869); assay: qHTS assay to identify small molecule that activate the aryl hydrocarbon receptor (AhR) signaling pathway (AID 743085); also: nearly all actives have a fitted effect of over 15% in size; also: potency is read from the fitted curve at half-maximal effect;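 as to activation: HG2L7.5c1 human HepG2 liver cells with stably integrated DRE-driven firefly reporter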
Outline: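 HepG2 cells (HG2L7.5c1) stably carrying a firefly luciferase reporter driven by 20 dioxin responsive elements were exposed to compound for 24 h at 37C after a 5 h settling period; luminescence rise (ONE-Glo) indicated activation.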

[8] = qHTS assay to identify small molecule that activate the aryl hydrocarbon receptor (AhR) signaling pathway - cell viability counter screen (AID 743086); also: nearly all actives have a fitted effect of over 45% in size; also: potency is read from the fitted curve at half-maximal effect
Outline: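 Cytotoxicity counter screen: CellTiter-Fluor signal (30 min, 37 C) in 4000 HepG2 cells/well carrying the DRE-luciferase reporter, following 24 h compound exposure at 37 C.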

[9] = qHTS assay to identify small molecule antagonists of the peroxisome proliferator-activated receptor gamma (PPARg) signaling pathway - cell viability counter screen (AID 743194); also: nearly all actives have a fitted effect of over 55% in size; also: potency is read from the fitted curve at half-maximal effect
Outline: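 Viability was measured as CellTiter-Glo luminescence in GeneBLAzer PPARg UAS-bla HEK293H cells. These cells had been exposed 17 h at 37 C to compounds together with rosiglitazone at 50 nM final, with the beta-lactamase readout taken in the same wells.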

[10] = qHTS assay for small molecule agonists of the antioxidant response element (ARE) signaling pathway - cell viability counter screen (AID 743203; calls by dose curve; also: nearly all actives have a fitted effect of over 55% in size; also: potency is read from the fitted curve at half-maximal effect)
Outline: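 Cytotoxicity was tested in parallel with the ARE reporter screen. ARE-bla HepG2 cells were exposed to compounds for 16 hrs, and viability was taken from CellTiter-Glo luminescence.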

[11] = qHTS assay for small molecule activators of the heat shock response signaling pathway - cell viability counter screen (AID 743209); also: nearly all actives have a fitted effect of over 50% in size; also: potency is read from the fitted curve at half-maximal effect
Outline: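 Cytotoxicity counter screen run in parallel with the HSE beta-lactamase reporter, using the same wells. HeLa HSE-bla cells received compound for 5 h at 37 C; ATP-based CellTiter-Glo luminescence was measured after 30 min at room temperature.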

[12] = qHTS assay to identify small molecule antagonists of the estrogen receptor alpha (ER-alpha) signaling pathway using the BG1 cell line - cell viability counter screen (AID 743081);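 also: compound given together with 17beta-estradiol as the ER stimulus; nearly all actives have a fitted effect of over 45% in size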; also: potency is read from the fitted curve at half-maximal effect
[13] = biological target: Peroxisome proliferator-activated receptor gamma (Homo sapiens) (UniProt P37231); assay: qHTS assay to identify small molecule agonists of the peroxisome proliferator-activated receptor gamma (PPARg) signaling pathway (AID 743094; active = well fitted activation curve with a large enough effect in the signal ratio in the repeat runs, not every such curve was filed as active; inconclusive = weak or mixed curves, or effect the other way; inactive = no such curve, though single readings can be large or run the other way; the % refers to the signal ratio)
Outline: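 Cells from the PPARg UAS-bla HEK293H line are plated and incubated 5 h at 37C. Compounds in DMSO are pinned in and left 17 h at 37C. LiveBLAzer B/G substrate is then added for 1 h at room temperature before fluorescence is measured.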

[14] = biological target: Peroxisome proliferator-activated receptor gamma (Homo sapiens) (UniProt P37231); assay: qHTS assay to identify small molecule antagonists of the peroxisome proliferator-activated receptor gamma (PPARg) signaling pathway (AID 743191; calls by dose curve; also: nearly all actives have a fitted effect of over 30% in size; also: potency is read from the fitted curve at half-maximal effect)
Outline: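 Beta-lactamase reporter under UAS control in HEK293H PPARg-bla cells; compound treatment 17 h at 37C. Read-out: fluorescence intensity after 1 h room-temperature incubation with LiveBLAzer B/G FRET substrate.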

[15] = qHTS assay for small molecule agonists of the antioxidant response element (ARE) signaling pathway (AID 743202; active = well fitted activation curve with a large enough effect in the signal ratio in the repeat runs, not every such curve was filed as active; inconclusive = weak or mixed curves, or effect the other way; inactive = no such curve, though single readings can be large or run the other way; the % refers to the signal ratio; also: potency is read from the fitted curve at half-maximal effect)
Outline: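 After 16 hours of compound treatment at 37 C, HepG2 cells with a stably integrated ARE-driven beta-lactamase reporter were loaded 2 hours at room temperature with LiveBLAzer B/G FRET substrate and fluorescence intensity measured.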

[16] = qHTS assay for small molecule activators of the heat shock response signaling pathway (AID 743210; active = well fitted activation curve with a large enough effect in the signal ratio in the repeat runs, with a control signal flat, not every such curve was filed as active; inconclusive = weak or mixed curves; the % refers to the signal ratio)
Outline: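 Compound exposure lasted 5 h at 37 C in HeLa cells carrying a heat-shock-element-driven beta-lactamase reporter. Read-out: fluorescence intensity after 2.5 h room-temperature loading with LiveBLAzer B/G FRET substrate.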

[17] = biological target: Estrogen receptor (Homo sapiens) (UniProt P03372); assay: qHTS assay to identify small molecule antagonists of the estrogen receptor alpha (ER-alpha) signaling pathway (AID 743069; active = well fitted curve in the direction sought with a large enough effect in the signal ratio in the repeat runs, not every such curve was filed as active; inconclusive = weak or mixed curves, or effect the other way; inactive = no such curve, though single readings can be large or run the other way; the % refers to the signal ratio; also: potency is read from the fitted curve at half-maximal effect)
Outline: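 Antagonist mode: compounds in DMSO were co-added with 17beta-estradiol to ER-alpha-bla HEK293 cells (2% charcoal-stripped serum) and left 18 h at 37C. Reporter inhibition was measured as FRET fluorescence after 2 h LiveBLAzer substrate at room temperature.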

[18] = biological target: Estrogen receptor (Homo sapiens) (UniProt P03372); assay: qHTS assay to identify small molecule agonists of the estrogen receptor alpha (ER-alpha) signaling pathway (AID 743075; calls by dose curve;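 also: HEK293 GripTite cells with ER-alpha and UAS-driven beta-lactamase reporter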); settings: HEK293 ER-alpha-UAS-bla, beta-lactamase FRET ratio, 18 h; activation: at 70.1 µM (top of the series)
[19] = qHTS assay to identify small molecule antagonists of the estrogen receptor alpha (ER-alpha) signaling pathway using the BG1 cell line (AID 743080; calls by dose curve;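 also: BG1 cells stimulated with 17beta-estradiol alongside compound; potency is read from the fitted curve at half-maximal effect; nearly all actives have a fitted effect of over 25% in size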)
Outline: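 BG1-Luc-4E2 cells (endogenous full-length ER-alpha, 4xERE luciferase) hormone-starved 5 days in charcoal-stripped FBS, plated 4,000/well for 24 h, then compound plus 17beta-estradiol for 21.5 h at 37 C; ONE-Glo luminescence read.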

Measured: Potency

Aromatase (Homo sapiens), sequence (P11511 whole entry, looked up): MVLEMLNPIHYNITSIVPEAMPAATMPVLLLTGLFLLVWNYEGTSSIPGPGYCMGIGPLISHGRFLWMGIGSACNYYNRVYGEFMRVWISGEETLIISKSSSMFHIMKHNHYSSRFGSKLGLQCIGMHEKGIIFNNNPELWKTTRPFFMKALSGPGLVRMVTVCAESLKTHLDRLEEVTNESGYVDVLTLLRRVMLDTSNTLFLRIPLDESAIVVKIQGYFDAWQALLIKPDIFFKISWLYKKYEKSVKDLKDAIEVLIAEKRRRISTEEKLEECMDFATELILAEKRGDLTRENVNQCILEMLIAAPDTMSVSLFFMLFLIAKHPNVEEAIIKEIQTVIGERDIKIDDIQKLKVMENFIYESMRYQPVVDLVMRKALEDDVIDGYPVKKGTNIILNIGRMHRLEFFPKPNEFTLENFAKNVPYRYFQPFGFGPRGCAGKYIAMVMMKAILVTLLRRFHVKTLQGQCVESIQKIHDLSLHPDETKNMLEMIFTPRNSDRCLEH
Aryl hydrocarbon receptor (Homo sapiens), sequence (P35869 whole entry, looked up): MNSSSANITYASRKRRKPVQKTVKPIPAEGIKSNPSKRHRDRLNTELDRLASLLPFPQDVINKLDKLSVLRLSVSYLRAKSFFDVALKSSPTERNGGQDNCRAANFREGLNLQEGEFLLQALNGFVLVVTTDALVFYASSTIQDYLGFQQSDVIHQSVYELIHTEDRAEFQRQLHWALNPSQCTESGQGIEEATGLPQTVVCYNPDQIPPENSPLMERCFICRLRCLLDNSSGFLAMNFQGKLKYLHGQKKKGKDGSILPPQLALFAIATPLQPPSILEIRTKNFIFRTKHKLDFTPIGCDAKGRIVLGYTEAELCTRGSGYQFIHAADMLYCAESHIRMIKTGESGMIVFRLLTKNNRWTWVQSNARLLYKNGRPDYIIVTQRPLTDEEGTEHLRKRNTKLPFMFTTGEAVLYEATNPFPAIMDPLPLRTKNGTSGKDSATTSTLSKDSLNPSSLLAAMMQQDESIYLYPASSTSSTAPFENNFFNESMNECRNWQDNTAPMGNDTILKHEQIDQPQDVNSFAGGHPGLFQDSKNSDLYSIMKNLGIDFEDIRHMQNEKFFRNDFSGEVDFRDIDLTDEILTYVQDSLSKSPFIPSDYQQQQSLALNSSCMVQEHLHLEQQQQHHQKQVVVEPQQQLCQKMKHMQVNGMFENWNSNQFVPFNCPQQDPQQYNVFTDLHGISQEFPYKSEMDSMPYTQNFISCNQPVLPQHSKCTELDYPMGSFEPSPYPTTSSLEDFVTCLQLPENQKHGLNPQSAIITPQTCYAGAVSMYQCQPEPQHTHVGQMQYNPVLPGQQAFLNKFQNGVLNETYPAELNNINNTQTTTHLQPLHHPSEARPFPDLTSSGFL
Peroxisome proliferator-activated receptor gamma (Homo sapiens), sequence (P37231 whole entry, looked up): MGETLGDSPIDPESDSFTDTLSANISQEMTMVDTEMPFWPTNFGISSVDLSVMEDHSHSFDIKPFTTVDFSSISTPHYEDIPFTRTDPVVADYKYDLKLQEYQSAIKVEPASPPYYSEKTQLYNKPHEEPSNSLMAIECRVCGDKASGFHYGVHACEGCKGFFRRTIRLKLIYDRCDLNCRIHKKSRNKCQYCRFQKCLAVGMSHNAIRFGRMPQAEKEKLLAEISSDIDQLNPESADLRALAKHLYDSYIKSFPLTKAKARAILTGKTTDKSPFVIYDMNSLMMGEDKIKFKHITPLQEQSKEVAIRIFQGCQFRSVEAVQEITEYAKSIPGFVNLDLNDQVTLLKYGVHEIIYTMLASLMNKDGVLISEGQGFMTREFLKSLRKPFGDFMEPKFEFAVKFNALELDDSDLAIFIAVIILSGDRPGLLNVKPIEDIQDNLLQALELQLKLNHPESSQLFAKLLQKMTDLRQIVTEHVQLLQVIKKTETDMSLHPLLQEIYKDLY
Estrogen receptor (Homo sapiens), sequence (P03372 whole entry, looked up): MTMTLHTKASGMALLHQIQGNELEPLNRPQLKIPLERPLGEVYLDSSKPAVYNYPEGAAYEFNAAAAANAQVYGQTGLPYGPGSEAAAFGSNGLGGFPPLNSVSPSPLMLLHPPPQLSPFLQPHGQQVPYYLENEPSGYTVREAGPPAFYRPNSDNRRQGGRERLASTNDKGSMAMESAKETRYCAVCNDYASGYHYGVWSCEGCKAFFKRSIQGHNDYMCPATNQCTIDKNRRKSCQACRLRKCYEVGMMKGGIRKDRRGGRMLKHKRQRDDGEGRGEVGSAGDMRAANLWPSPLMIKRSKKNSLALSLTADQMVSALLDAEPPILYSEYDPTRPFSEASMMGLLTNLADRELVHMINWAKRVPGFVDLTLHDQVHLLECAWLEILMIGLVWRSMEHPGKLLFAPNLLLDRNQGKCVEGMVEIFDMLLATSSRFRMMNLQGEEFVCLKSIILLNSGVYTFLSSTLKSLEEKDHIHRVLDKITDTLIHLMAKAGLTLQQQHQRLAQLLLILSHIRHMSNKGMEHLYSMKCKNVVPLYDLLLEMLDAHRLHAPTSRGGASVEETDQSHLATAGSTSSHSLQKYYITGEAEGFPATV

CCCC(c1cc(C(C)(C)C)c(O)cc1C)c1cc(C(C)(C)C)c(O)cc1C
inactive: [3] | [7] | [8]
active: [1] 3.9 µM | [2] 3.1 µM | [4] 19.7 µM | [5] 15.5 µM | [6] 49.2 µM | [9] 17.6 µM | [10] 17.4 µM | [11] 12.5 µM

Cc1[nH]nc2c1N=C(c1ccccc1Cl)c1cc([N+](=O)[O-])ccc1N2
active: [1] 27.3 µM | [2] 19.3 µM | [4] 6.92 µM | [12] 54.5 µM | [8] 48.6 µM | [9] 38.9 µM | [11] 15.5 µM
inactive: [3]

S=c1[nH]c2ccccc2s1
inactive: [1] | [2] | [3] | [5] | [6] | [8] | [10]
inactive and 6.16 µM (active): [4]

C[C@H]1[C@H]2CC[C@H]3[C@@H]4CC=C5C[C@@H](N(C)C)CC[C@]5(C)[C@H]4CC[C@]23CN1C
inactive: [1] | [2] | [3] | [4] | [5] | [6] | [7] | [13] | [14] | [15] | [10] | [11] | [16]

CCc1cc(Cc2cc(CC)c(N)c(CC)c2)cc(CC)c1N
inactive: [18] | [12] | [6]
active: [1] 68.6 µM | [2] 48.6 µM | [17] 38.9 µM [inconclusive] | [19] 61.1 µM | [7] 2.73 µM | [14] 38.9 µM | [10] 54.5 µM

CC(C)(C)c1ccc(C(=O)O)cc1
inactive: [1] | [2] | [3] | [4] | [12] | [5] | [6] | [8] | [9] | [15] | [10] | [11] | [16]

CCOC(=O)O[C@]1(C(=O)OCCl)CC[C@H]2[C@@H]3CCC4=CC(=O)C=C[C@]4(C)[C@H]3[C@@H](O)C[C@@]21C
active: [15] 10.6 µM
inactive: [1] | [2] | [3] | [4] | [12] | [5] | [6] | [7] | [8] | [13] | [9] | [10] | [11] | [16]

CC(C)OC(=O)c1cc2c(OCC(O)CNC(C)(C)C)cccc2[nH]1 (centres undefined)
active: [1] 13.3 µM | [2] 21.1 µM
inactive: [3] | [4] | [12] | [5] | [6] | [8] | [10] | [11] | [16]
